PubChem BioAssay
Records with an inconclusive call do not appear. The source made the active and inactive calls.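 Rule for the calls, unless noted: active = growth inhibition above 25% in both replicates, a cutoff set 3 SD above the mean; inconclusive = above 25% in only one replicate; inactive = the rest.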

Legend:
[1] = biological target: Pantothenate synthetase (Mycobacterium tuberculosis (strain ATCC 25618 / H37Rv)) (UniProt P9WIL5); test: Coupled enzyme confirmation of inhibitors against recombinant Mtb PanC (AID 375; call rule not given here;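 note: 0% = full reaction with vehicle and 100% = no enzyme background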); conditions: coupled enzyme assay; at 10 µM, stronger effect = higher value
Chain of Pantothenate synthetase (Mycobacterium tuberculosis (strain ATCC 25618 / H37Rv)) (P9WIL5 whole entry, looked up): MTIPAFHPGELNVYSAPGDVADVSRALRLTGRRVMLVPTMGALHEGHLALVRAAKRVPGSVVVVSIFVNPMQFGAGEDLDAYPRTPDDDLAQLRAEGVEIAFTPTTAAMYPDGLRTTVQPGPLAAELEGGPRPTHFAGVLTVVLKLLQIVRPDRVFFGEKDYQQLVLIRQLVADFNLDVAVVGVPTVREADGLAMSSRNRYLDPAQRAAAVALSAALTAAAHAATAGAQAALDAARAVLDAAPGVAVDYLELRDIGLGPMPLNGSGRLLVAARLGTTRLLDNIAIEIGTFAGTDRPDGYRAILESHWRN

[2] = Her2 expression decrease, cell viability multiplex – SKBR3 breast tumor cells, AlphaScreen, ATP viability, primary screen (AID 461;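 active = Her2 level under about 52% in both replicate screens, with viability over 70% of control, limit read from the data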;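 for Her2 level: lower value means less Her2 protein in the cells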;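 for viability: percent of carrier control wells set as 100% viability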); conditions: SKBR3 Her2 protein level, 18-24 h, measured here: SKBR3 viability, ATP luminescence, at 10 µM
[3] = biological target: Receptor tyrosine-protein kinase erbB-2 (Homo sapiens) (UniProt P04626); test: as above; conditions: 18-24 h, at 10 µM, stronger effect = lower value
Chain of Receptor tyrosine-protein kinase erbB-2 (Homo sapiens) (P04626 whole entry, looked up): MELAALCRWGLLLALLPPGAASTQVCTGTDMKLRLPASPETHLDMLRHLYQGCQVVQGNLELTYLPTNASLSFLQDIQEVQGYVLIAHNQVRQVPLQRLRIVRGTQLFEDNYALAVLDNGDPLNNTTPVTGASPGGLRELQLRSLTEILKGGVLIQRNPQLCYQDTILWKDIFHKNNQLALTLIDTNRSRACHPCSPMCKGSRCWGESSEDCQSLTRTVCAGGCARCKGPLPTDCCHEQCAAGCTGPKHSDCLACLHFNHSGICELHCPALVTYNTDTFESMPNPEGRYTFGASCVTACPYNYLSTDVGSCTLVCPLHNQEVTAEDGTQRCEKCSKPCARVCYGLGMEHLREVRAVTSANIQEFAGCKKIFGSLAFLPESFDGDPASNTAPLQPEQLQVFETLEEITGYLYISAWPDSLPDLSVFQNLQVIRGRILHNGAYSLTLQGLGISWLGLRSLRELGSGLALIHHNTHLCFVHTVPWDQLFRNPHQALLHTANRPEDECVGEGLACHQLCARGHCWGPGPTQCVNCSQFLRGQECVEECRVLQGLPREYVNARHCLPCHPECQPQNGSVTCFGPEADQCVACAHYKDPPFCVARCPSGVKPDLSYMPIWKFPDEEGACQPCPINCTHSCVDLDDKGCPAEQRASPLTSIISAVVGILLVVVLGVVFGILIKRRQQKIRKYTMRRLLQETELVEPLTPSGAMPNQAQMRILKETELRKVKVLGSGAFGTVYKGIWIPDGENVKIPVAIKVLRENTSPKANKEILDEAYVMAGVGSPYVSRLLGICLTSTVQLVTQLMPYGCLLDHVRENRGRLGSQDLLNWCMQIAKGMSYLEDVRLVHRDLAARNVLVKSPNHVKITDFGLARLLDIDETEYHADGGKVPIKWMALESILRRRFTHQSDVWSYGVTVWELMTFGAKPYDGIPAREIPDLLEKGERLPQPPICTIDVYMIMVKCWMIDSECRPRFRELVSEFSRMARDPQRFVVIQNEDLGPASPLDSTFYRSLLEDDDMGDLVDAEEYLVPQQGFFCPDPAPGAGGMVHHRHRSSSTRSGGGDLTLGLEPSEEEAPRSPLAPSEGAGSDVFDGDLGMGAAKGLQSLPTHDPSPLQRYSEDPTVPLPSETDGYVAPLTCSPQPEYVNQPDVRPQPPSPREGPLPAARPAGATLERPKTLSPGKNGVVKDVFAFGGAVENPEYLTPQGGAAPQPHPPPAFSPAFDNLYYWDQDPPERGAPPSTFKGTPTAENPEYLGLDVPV

[4] = reduced viability of SK-BR-3 breast cancer cells – cell-based, 24 h, human, pilot screen (AID 572;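 active = viability at or below 10% of carrier control in both of two separate runs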;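 note: compound exposure lasted between 18 and 24 h rather than exactly 24 h; 100% = carrier-treated control wells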); conditions: SK-BR-3 viability, CellTiter-Glo luminescence, at 10 µM, stronger effect = lower value
[5] = HUVEC growth inhibition – cell-based, human, primary screen (AID 575;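 active = viability at or below 30% in both replicate assays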;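 note: 100% = median of untreated cell wells with 0.1% DMSO on each plate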); conditions: HUVEC proliferation, CellTiter-Glo luminescence, 72 h; at 10 µM; stronger effect = lower value
[6] = H69AR cell proliferation blockers – human, duplicate replicates, primary screen (AID 580;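 active = viability at or under a set limit in both replicates, limit being median viability minus 3 SD, cut at about 48% in these data, passing the limit was not always enough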;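 note: 100% = mean luminescence of untreated wells and 0% = no signal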); conditions: H69AR lung tumor cells viability, ATP luminescence, 72 h; at 10 µM; stronger effect = lower value
[7] = MRP1 drug-resistance reversers in H69AR cells – cell-based, doxorubicin co-treatment, pilot screen (AID 601;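 active = viability loss from added drug above about 55%, and viability with drug at most 40%, in both replicates, limit read from the data, passing the limit was not always enough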); conditions: CellTiter-Glo, 72 h, at 10 µM; for differential viability (reversal): stronger effect = higher value
[8] = yeast transport mutant growth inhibition pilot in 384-well plates, post-Golgi transport modulator project (AID 636; in the data active = inhibition above about 31%); conditions: absorbance 615 nm, about 18 h, stronger effect = higher value
[9] = growth suppression of yeast trafficking mutant, preliminary HTS, modulators of trafficking downstream of Golgi apparatus project, 1536-format plate, OD 615 nm (AID 637; in the data active = inhibition above about 30%); conditions: yeast transport mutant growth, absorbance 615 nm, 18 h; stronger effect = higher value
[10] = S. cerevisiae growth inhibition in permissive medium (OD615), pilot counter-assay for S. cerevisiae lifespan shortening project, permissive growth control (AID 705); conditions: OD615, 24 h, at 10 µM, stronger effect = higher value
[11] = S. cerevisiae growth inhibition in restrictive medium, OD615, pilot screen, restrictive growth control, yeast lifespan reduction project (AID 706;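 active = growth inhibition above a set limit, 3 SD over mean compound inhibition, in both replicates, cut at about 43% in these data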;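 note: modified DeaD lifespan yeast strain shifted to restrictive glucose medium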); conditions: OD615, 48 h, at 10 µM, stronger effect = higher value
[12] = doxorubicin toxicity protection in MRP-1 cells – H69AR cells, CellTiter-Glo, duplicate, MRP-1 activator project, pilot screen (AID 807;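 active = viability increase at or above a cutoff of the median across tested compounds plus 3 SD, cut at about 8.5% in these data, passing the limit was not always enough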;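 note: compound pretreatment 18-22 h then 72 h combined with doxorubicin; 0% = doxorubicin alone and 100% = vehicle without doxorubicin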); conditions: H69AR viability with doxorubicin, CellTiter-Glo luminescence; at 10 µM; stronger effect = higher value
[13] = viability of HCT116 without oncogenic beta-catenin – human colon tumor cells, pilot screen (AID 823;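 active = cell viability at or below a set limit in both duplicate runs, the limit being the all-compound median minus 4 SD, cut at about 23% in these data, passing the limit was not always enough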;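 note: 0% = wells killed by 20 µM Hyamine and 100% = untreated DMSO cell wells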); conditions: HCT116 beta-catenin knockout viability, CellTiter-Glo, 60 h; at 10 µM; stronger effect = lower value
[14] = viability of PTEN-null HCT116 cells – cell-based, HCT116 clonal line, CellTiter-Glo, pilot screen (AID 824;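 active = viability at or below 27.92% in each of two runs, the all-compound median minus 4 SD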;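 note: 0% = 20 µM Hyamine control and 100% = vehicle cell control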); conditions: HCT116 PTEN-deleted viability, 60 h, at 10 µM, stronger effect = lower value
[15] = RAM pathway blockade in budding yeast – dse1pr::URA3 reporter, 5-FOA selection, pilot screen (AID 869;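 active = inhibition over a set limit, the all-compound mean plus 3 SD, in both replicate runs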;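 note: 0% = DMSO wells with no growth and 100% = 10 µM 1-NA-PP1 with full growth; RAM network block rescues cells from 5-FOA so hits raise OD615 growth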); conditions: S. cerevisiae dse1pr::URA3 5-FOA growth, OD615, 2 d, at 10 µM, stronger effect = higher value
[16] = RAM signaling pathway blockade in yeast – S. cerevisiae, Pdr1DBD-CYC8 efflux-inhibited sensitized strain, primary screen (AID 1298;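 active = RAM network inhibition above 8.4% in each of two replicates, 3 SD over the compound average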;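 note: 0% = DMSO untreated cells without growth and 100% = 10 µM 1-NA-PP1 full growth; higher means more yeast growth rescued from 5-FOA killing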); conditions: S. cerevisiae cbk1-as DSE1-URA3 strain, 5-FOA growth OD615, 2 d; at 50 µM; stronger effect = higher value
[17] = H69AR cells + 2 uM doxorubicin, measured here: viability with 2 uM doxorubicin, stronger effect = lower value
[18] = H69AR cells, compound alone cytotoxicity

Cc1ccc(CC2C(=O)N(C)C(=O)N(C)C2=O)s1
95.4%: viability [7, 18]
inactive: inhibition [1] 0% | Her2 level [3] 119% | viability [4] 106% | viability [5] 82.8% | viability [6] 95.4% | differential viability (reversal) ([7]; H69AR cells + 2 uM doxorubicin) 7.06% | inhibition [8] -3.77% | inhibition [9] -1.67% | growth inhibition [10] -2.9% | growth inhibition [11] 3.58% | viability increase [12] 0.21% | viability [13] 100% | viability [14] 99.6% | inhibition [15] -0.01% | RAM network inhibition [16] 4.4%
88.3%: viability [7, 17]
106%: viability [2]

COc1ccc(C2SCC(=O)Nc3c2c(=O)[nH]n3C2CCCCCC2)cc1OC (stereo unspecified)
inactive: inhibition [1] 6% | Her2 level [3] 89% | viability [4] 124% | viability [5] 105% | viability [6] 91.3% | differential viability (reversal) ([7]; H69AR cells + 2 uM doxorubicin) 7.54% | inhibition [8] -5.6% | inhibition [9] 4.1% | growth inhibition [10] -18.6% | growth inhibition [11] -6.19% | viability increase [12] -4.42% | viability [13] 92.4% | inhibition [15] 0.915% | RAM network inhibition [16] 1.3%
124%: viability [2]
83.8%: viability [7, 17]
91.3%: viability [7, 18]

Cc1cccc(-n2c(-c3ccco3)nc3ccccc3c2=O)n1
active: inhibition [9] 49.3%
inactive: inhibition [1] 0% | Her2 level [3] 98.5% | viability [4] 105% | viability [5] 111% | viability [6] 87.9% | differential viability (reversal) ([7]; H69AR cells + 2 uM doxorubicin) -2.13% | inhibition [8] -0.54% | growth inhibition [10] -16.8% | growth inhibition [11] -15.7% | viability increase [12] 0.12% | viability [13] 108% | viability [14] 99.7% | inhibition [15] 0.505% | RAM network inhibition [16] 0.8%
105%: viability [2]
87.9%: viability [7, 18]
90%: viability [7, 17]

COc1cc2c(cc1OC)-c1c(OC)c(OC)cc3c1C(C2)N(C)CC3 (stereo unspecified)
inactive: growth inhibition [10] -13.1% | growth inhibition [11] 1.99% | viability increase [12] -3.02% | viability [13] 73.6% | viability [14] 61.6% | inhibition [15] -0.365% | RAM network inhibition [16] 6.23%

c1ccc2c(CN3CCCCCCC3)c[nH]c2c1
inactive: growth inhibition [10] -9.45% | growth inhibition [11] 0.115% | viability increase [12] -6.65% | viability [13] 62.3% | viability [14] 67.8% | inhibition [15] 0.485% | RAM network inhibition [16] 5.27%

C=CCOC(=O)COc1cc(C)cc2oc(=O)c3c(c12)CCC3
inactive: inhibition [1] 1% | viability [4] 81% | viability [5] 97.2% | viability [6] 84.4% | differential viability (reversal) ([7]; H69AR cells + 2 uM doxorubicin) -2.28% | inhibition [8] -5.73% | inhibition [9] -0.73% | growth inhibition [10] -7.89% | growth inhibition [11] -2.46% | viability increase [12] -0.23% | viability [13] 90.7% | viability [14] 99.4% | inhibition [15] 1.63% | RAM network inhibition [16] 6.89%
84.4%: viability [7, 18]
86.7%: viability [7, 17]

c1ccc(C2NCc3ccccc3-n3cccc32)cc1 (stereo unspecified)
84.2%: viability [7, 18]
86%: viability [2]
inactive: inhibition [1] 0% | Her2 level [3] 93.5% | viability [4] 86% | viability [5] 104% | viability [6] 84.2% | differential viability (reversal) ([7]; H69AR cells + 2 uM doxorubicin) 5.83% | inhibition [8] -4.53% | inhibition [9] 1.67% | growth inhibition [10] -19% | growth inhibition [11] -22.7% | viability increase [12] -3.44% | viability [13] 68.2% | viability [14] 78.5% | inhibition [15] 2.53% | RAM network inhibition [16] 2.46%
78.4%: viability [7, 17]

C[C@H]1CCC[C@@H](O)CCC/C=C/c2cc(O)cc(O)c2C(=O)O1
inactive: growth inhibition [10] -5.6% | growth inhibition [11] -3.65% | viability increase [12] -7.59% | viability [13] 46.9% | viability [14] 44.9% | inhibition [15] 0.64% | RAM network inhibition [16] 1.97%

CN1CSC(=S)N(C)C1
inactive: viability increase [12] -7.69% | inhibition [15] -0.745% | RAM network inhibition [16] -1.87%
active: growth inhibition [10] 51.5% | growth inhibition [11] 63.5% | viability [13] 13.9% | viability [14] 19.6%

O=C(c1cccs1)C1CN2CCC1CC2 (stereo unspecified)
89.5%: viability [2]
92.8%: viability [7, 17]
106%: viability [7, 18]
inactive: inhibition [1] 0% | Her2 level [3] 122% | viability [4] 89.5% | viability [5] 94.3% | viability [6] 106% | differential viability (reversal) ([7]; H69AR cells + 2 uM doxorubicin) 13.5% | inhibition [8] 0.65% | inhibition [9] -4.33% | growth inhibition [10] -13.4% | growth inhibition [11] -12.2% | viability increase [12] -0.68% | viability [13] 97.3% | viability [14] 103% | inhibition [15] 0.375% | RAM network inhibition [16] 5.95%

COc1ccccc1/C=C1/C(=N/O)C2CCN1CC2
104%: viability [2] | viability [7, 18]
inactive: inhibition [1] 0% | Her2 level [3] 102% | viability [4] 104% | viability [5] 109% | viability [6] 104% | differential viability (reversal) ([7]; H69AR cells + 2 uM doxorubicin) 8.7% | inhibition [8] -2.34% | inhibition [9] 0% | growth inhibition [10] -14.3% | growth inhibition [11] -13.2% | viability increase [12] -1.4% | viability [13] 99.8% | viability [14] 99.4% | inhibition [15] 0.7% | RAM network inhibition [16] 6.29%
95%: viability [7, 17]
